Holding throughout (experiment): NCI-60 one-dose screen, 48 h (100 = growth as untreated, 0 = no growth, -100 = all killed)
One assay concerns SR leukemia. The settings on record: 10 µM unless noted.
In another assay the test system is RPMI-8226 leukemia. The note with it: 10 µM.
The test system of a further assay is OVCAR-8 ovarian. The note with it: 10 µM unless noted.
Another assay concerns OVCAR-5 ovarian. The settings on record: 10 µM unless noted.
The subject of another assay is OVCAR-4 ovarian. The note with it: 10 µM unless noted.
In another assay the test system is IGROV1 ovarian. The note with it: 10 µM unless noted.
The next assay relates to OVCAR-3 ovarian. The note with it: 10 µM unless noted.
The subject of another assay is HS 578T breast. The note with it: 10 µM unless noted.
The subject of another assay is NCI/ADR-RES ovarian. The settings on record: 10 µM unless noted.
Another assay relates to T-47D breast. The settings on record: 10 µM.
A further assay has as its system BT-549 breast. The note with it: 10 µM unless noted.
Another assay has as its system MDA-MB-435 melanoma. The settings on record: 10 µM unless noted.
A further assay has as its system SW-620 colon. The note with it: 10 µM unless noted.
In the next assay the test system is MCF7 breast. The settings on record: 10 µM unless noted.
The test system of a further assay is HCT-116 colon. The note with it: 10 µM unless noted.
The subject of the next assay is HCC-2998 colon. The note with it: 10 µM unless noted.
Another assay concerns KM12 colon. The settings on record: 10 µM unless noted.

The panel holds about 83,000 compounds, 20% with a hit somewhere; the sample as a whole holds those more often.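 Testing used 96-well plates and a 48-hour single-concentration exposure. Example: -40 means 40% of the starting cells died.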 Values without a mark were called inactive. Activity calls are given as the source filed them. The calls were made as follows: active = growth percent below 10; inactive = the rest.

Turning to `CCCN1CCN(c2ccc3nc(-c4ccc5nc(-c6ccc(C(F)(F)F)cc6)[nH]c5c4)[nH]c3c2)CC1`, the growth was -35.5% (active) in the assay with SR leukemia; -29.9% (active) with RPMI-8226 leukemia; -38% (active) in the assay with OVCAR-8 ovarian; -25% (active) with OVCAR-5 ovarian; -82.5% (active) in the assay with OVCAR-4 ovarian; -83.5% (active) with IGROV1 ovarian. The growth with OVCAR-3 ovarian was -96.9% (active); in the assay on HS 578T breast, 4.6% (active); with NCI/ADR-RES ovarian, 74%; in the assay on T-47D breast, 48%; in the assay with BT-549 breast, 73.5%; in the assay on MDA-MB-435 melanoma, -89% (active). The growth in the assay on SW-620 colon is -82.6% (active); in the assay on MCF7 breast, -77% (active); in the assay on HCT-116 colon, -83.3% (active); with HCC-2998 colon it was -89.8% (active); in the assay with KM12 colon, -86.4% (active).
For `CCCCC(O)Cn1ncc(C(=O)OCC)c1NC(=O)NCc1ccccc1C(F)(F)F` (stereo not drawn), the growth with SR leukemia is 87.9%; with RPMI-8226 leukemia it was 88.6%; in the assay on OVCAR-8 ovarian it was 98.7%; in the assay on OVCAR-5 ovarian it was 105%; in the assay on OVCAR-4 ovarian it was 85%; in the assay on IGROV1 ovarian, 99%. For the same compound, the growth in the assay on OVCAR-3 ovarian was 108%; with HS 578T breast, 106%; in the assay with NCI/ADR-RES ovarian, 98.7%; in the assay on BT-549 breast, 92%; in the assay on MDA-MB-435 melanoma, 99.5%; with SW-620 colon it was 104%. Further, the growth was 94.1% in the assay on MCF7 breast, 89.6% with HCT-116 colon, 108% in the assay with HCC-2998 colon and 101% in the assay with KM12 colon.
Turning to `COc1ccc(OC)c(/C=C2\Oc3cc(O)ccc3C2=O)c1`, the growth with SR leukemia was 75.7%; with RPMI-8226 leukemia, 92.2%; with OVCAR-8 ovarian it was 85.6%; in the assay with OVCAR-5 ovarian, 101%; with OVCAR-4 ovarian, 86.7%; in the assay on IGROV1 ovarian, 89.3%. Also, the growth with OVCAR-3 ovarian is 95.8%; with HS 578T breast, 80.8%; in the assay on NCI/ADR-RES ovarian, 92.9%; in the assay on BT-549 breast it was 79.8%; with MDA-MB-435 melanoma, 82.7%; in the assay on SW-620 colon, 92.2%. The growth was 94.2% in the assay on MCF7 breast, 79.2% in the assay on HCT-116 colon and 99.3% with HCC-2998 colon.
As to `CCN1CCN(c2nc3ccccc3c3c(=O)c4cc(F)ccc4sc23)CC1`, the growth in the assay with SR leukemia is 0.85% (active); with RPMI-8226 leukemia, 65.5%; in the assay with OVCAR-8 ovarian, 71%; in the assay on OVCAR-5 ovarian, 79.8%; with OVCAR-4 ovarian, 63%; with IGROV1 ovarian it was 57%. In addition, the growth was 71% with OVCAR-3 ovarian; 62.1% in the assay on HS 578T breast; 78.3% in the assay with NCI/ADR-RES ovarian; 85.7% with BT-549 breast; 10.2% with MDA-MB-435 melanoma; 37.2% in the assay with SW-620 colon. Moreover, the figures for the growth in the assay on MCF7 breast, with HCC-2998 colon and with KM12 colon were 65.1%, 64.9% and 48.5%, respectively.
In the case of `O=C1/C(=C/c2ccc([N+](=O)[O-])cc2)Oc2ccc(O)cc21`, the growth in the assay with SR leukemia was 43%; in the assay on RPMI-8226 leukemia, 34%; in the assay on OVCAR-8 ovarian, 90.7%; with OVCAR-5 ovarian, -9.84% (active); with OVCAR-4 ovarian it was 39.7%; in the assay with IGROV1 ovarian, 18%. The growth with OVCAR-3 ovarian is 16.7%; in the assay on HS 578T breast, 97.2%; in the assay on NCI/ADR-RES ovarian, 89%; in the assay on MDA-MB-435 melanoma, 95%; in the assay on SW-620 colon, 25.9%; in the assay on MCF7 breast it was 3.33% (active). The growth with HCT-116 colon is 9.15% (active); in the assay on HCC-2998 colon, 46%; with KM12 colon, 102%.

For the origin of these results see PubChem BioAssay (NCI).
